Data as given in the supplement of paper PMC10849652.
Targets with a hit are over-represented here; the source holds about 7,900 in all. About 0.6% of all pairs of compound and target were hits. Unmarked numbers belong to inactive results.

Legend:
Assay in all cases: log2 fold change, soluble protein after heating vs DMSO (PISA); higher = thermal stabilisation; K562 cells, 10 uM, 30 min; active = over 0.2 and 3.5 SD of the protein, either way, in both replicates (recomputed)
[1] = compound: CC[C@@H]1C(=O)N(C)c2cnc(Nc3ccc(C(=O)NC4CCN(C)CC4)cc3OC)nc2N1C1CCCC1
Procedure, shortened: (§1)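 K562 cells at 2×10^6 cells/mL were exposed to 10 μM compound for 30 min, then aliquots were heated for 3 min across 48°C-58°C, pooled, and extracted in PBS containing 0.5% NP-40 at 4°C. The supernatant after 21,000xg for 90 min was taken as soluble protein and measured by TMTpro 16plex LC-MS/MS with channel sums equalised. Thermal stability is reported relative to control samples, with values from duplicates. Fold changes are given on a log2 scale.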

[2] = compound: CC[C@@H]1C(=O)N(C)c2cnc(Nc3ccc(C(=O)N[C@H]4CC[C@H](N5CCN(CC6CC6)CC5)CC4)cc3OC)nc2N1C(C)C [volasertib]
Procedure, shortened: as §1

[3] = compound: CC[C@H](C)N1C=C(C2=C(C=C(C=C21)C3=CN=C(C=C3)N4CCNCC4)C(=O)NCC5=C(C=C(NC5=O)C)C)C
Procedure, shortened: as §1

[4] = compound: CC[C@H](C)[C@@H](C(=O)N[C@@H]([C@@H](C)O)C(=O)N[C@@H](CC(C)C)C(=O)[C@]1(CO1)C)NC(=O)[C@H]([C@@H](C)CC)N(C)C(=O)C [epoxomicin]
Procedure, shortened: as §1

[5] = compound: CCn1c(C(=O)N(C2CC2)C2CC2)cc2c3c(ncn3C)c(Nc3cc(C)n(C)n3)nc21
Procedure, shortened: as §1

[6] = compound: CCn1cc(-c2ccnc3[nH]c(-c4cccc(CN(C)C)c4)cc23)c(-c2ccc(NC(=O)N(C)C)cc2)n1
Procedure, shortened: as §1

[7] = compound: CN(C)CC(=O)Nc1ccc2[nH]c(=O)c3ccccc3c2c1
Procedure, shortened: as §1

[8] = compound: CN(CCOC1=CC=C(C=C1)C[C@H]2C(=O)NC(=O)S2)C3=CC=CC=N3 (racemic) [rosiglitazone]
Procedure, shortened: as §1

[9] = compound: CN1C2=C(C3=C1C(=O)N(N=C3)CC4=CC(=CC=C4)N)SC(=C2)S(=O)C
Procedure, shortened: as §1

[10] = compound: CN1CCC(CNc2ccc3ncc(-c4cccc(OC(F)(F)F)c4)n3n2)CC1
Procedure, shortened: as §1

[11] = compound: CN1CCN(CCOc2cc(OC3CCOCC3)c3c(Nc4c(Cl)ccc5c4OCO5)ncnc3c2)CC1 [saracatinib]
Procedure, shortened: as §1

[12] = compound: CN1CCN(c2nc(C3=C(c4c[nH]c5ccccc45)C(=O)NC3=O)c3ccccc3n2)CC1 [sotrastaurin]
Procedure, shortened: as §1

[13] = compound: CN1CC[C@H](c2c(O)cc(O)c3c(=O)cc(-c4ccccc4Cl)oc23)[C@H](O)C1 [alvocidib]
Procedure, shortened: as §1

[14] = compound: CN1CCc2c(c3ccccc3n2Cc2ccc(C(=O)NO)cc2)C1 [Tubastatin A]
Procedure, shortened: as §1

[15] = compound: CNC(=O)C1=CC=CC=C1NC2=NC(=NC=C2Cl)NC3=C(C=C(C=C3)N4CCOCC4)OC
Procedure, shortened: as §1

[16] = compound: CNC(=O)c1ccc(Nc2ncc(C(F)(F)F)c(NCc3nccnc3N(C)S(C)(=O)=O)n2)cc1 [defactinib]
Procedure, shortened: as §1

[17] = compound: CNCc1ccc(-c2[nH]c3cc(F)cc4c3c2CCNC4=O)cc1 [rucaparib]
Procedure, shortened: as §1

[18] = compound: CNc1nc(-c2ccc3c(N)n[nH]c3c2)cc(N2C[C@@H](C(=O)NC3CCCCC3)CC[C@H]2C)n1
Procedure, shortened: as §1

[19] = compound: COC(=O)N[C@@H](C)CNc1nccc(-c2cn(C(C)C)nc2-c2cc(Cl)cc(NS(C)(=O)=O)c2F)n1 [encorafenib]
Procedure, shortened: as §1

[20] = compound: COC(=O)[C@H](CCSC)NC(=O)C1=C(C=C(C=C1)NC[C@H](CS)N)C2=CC=CC=C2
Procedure, shortened: as §1

Sequence of UniProt P19174 (P19174 whole entry, looked up): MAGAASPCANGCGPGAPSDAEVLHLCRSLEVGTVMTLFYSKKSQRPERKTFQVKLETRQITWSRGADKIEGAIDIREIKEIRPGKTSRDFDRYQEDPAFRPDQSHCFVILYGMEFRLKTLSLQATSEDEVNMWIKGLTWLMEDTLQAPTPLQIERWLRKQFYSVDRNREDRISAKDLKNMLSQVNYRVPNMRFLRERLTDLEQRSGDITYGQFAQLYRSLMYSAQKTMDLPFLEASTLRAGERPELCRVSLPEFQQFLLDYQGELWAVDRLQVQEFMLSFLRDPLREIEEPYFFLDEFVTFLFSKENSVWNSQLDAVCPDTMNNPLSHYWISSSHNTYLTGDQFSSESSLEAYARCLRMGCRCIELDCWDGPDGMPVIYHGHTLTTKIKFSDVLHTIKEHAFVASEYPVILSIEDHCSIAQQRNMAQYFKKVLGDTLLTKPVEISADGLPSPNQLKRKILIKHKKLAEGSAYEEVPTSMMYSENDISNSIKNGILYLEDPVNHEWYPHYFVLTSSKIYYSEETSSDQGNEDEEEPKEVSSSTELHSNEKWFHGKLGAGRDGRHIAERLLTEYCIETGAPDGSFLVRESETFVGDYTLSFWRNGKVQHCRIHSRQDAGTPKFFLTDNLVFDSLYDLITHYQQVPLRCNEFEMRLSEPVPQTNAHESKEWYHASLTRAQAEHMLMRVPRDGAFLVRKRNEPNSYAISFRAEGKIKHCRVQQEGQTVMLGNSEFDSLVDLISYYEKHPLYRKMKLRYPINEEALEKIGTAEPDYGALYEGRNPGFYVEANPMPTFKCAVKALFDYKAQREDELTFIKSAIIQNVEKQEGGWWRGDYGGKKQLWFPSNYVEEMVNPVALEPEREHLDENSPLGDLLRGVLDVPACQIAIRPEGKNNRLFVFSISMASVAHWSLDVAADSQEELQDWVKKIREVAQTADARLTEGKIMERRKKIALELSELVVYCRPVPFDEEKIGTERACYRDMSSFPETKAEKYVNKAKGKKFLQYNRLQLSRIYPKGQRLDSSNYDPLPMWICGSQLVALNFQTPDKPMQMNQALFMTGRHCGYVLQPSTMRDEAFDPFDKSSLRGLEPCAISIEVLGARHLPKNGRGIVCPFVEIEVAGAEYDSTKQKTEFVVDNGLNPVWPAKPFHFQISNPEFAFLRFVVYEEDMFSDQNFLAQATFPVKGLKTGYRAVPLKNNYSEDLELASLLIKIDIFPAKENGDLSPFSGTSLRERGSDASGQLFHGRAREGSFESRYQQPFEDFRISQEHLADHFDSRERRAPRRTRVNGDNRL
Sequence of UniProt Q96KB5 (Q96KB5 whole entry, looked up): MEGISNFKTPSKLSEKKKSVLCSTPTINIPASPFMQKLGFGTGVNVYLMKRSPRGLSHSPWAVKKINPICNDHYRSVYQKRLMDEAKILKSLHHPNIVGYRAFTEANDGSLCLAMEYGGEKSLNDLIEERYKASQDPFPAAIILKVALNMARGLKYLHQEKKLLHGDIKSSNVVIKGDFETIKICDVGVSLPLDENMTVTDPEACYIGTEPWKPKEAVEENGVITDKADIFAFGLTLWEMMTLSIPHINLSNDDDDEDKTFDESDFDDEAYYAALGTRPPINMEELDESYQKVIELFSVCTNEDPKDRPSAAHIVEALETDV
Sequence of UniProt Q9Y478 (Q9Y478 whole entry, looked up): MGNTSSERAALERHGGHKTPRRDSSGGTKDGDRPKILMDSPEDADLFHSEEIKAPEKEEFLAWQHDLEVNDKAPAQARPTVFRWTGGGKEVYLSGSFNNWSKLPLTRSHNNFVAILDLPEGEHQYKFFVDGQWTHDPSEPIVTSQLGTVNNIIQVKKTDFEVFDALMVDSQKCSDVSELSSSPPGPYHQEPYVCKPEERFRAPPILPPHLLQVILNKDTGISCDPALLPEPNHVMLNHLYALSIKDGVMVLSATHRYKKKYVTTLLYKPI
Sequence of UniProt P46019 (P46019 whole entry, looked up): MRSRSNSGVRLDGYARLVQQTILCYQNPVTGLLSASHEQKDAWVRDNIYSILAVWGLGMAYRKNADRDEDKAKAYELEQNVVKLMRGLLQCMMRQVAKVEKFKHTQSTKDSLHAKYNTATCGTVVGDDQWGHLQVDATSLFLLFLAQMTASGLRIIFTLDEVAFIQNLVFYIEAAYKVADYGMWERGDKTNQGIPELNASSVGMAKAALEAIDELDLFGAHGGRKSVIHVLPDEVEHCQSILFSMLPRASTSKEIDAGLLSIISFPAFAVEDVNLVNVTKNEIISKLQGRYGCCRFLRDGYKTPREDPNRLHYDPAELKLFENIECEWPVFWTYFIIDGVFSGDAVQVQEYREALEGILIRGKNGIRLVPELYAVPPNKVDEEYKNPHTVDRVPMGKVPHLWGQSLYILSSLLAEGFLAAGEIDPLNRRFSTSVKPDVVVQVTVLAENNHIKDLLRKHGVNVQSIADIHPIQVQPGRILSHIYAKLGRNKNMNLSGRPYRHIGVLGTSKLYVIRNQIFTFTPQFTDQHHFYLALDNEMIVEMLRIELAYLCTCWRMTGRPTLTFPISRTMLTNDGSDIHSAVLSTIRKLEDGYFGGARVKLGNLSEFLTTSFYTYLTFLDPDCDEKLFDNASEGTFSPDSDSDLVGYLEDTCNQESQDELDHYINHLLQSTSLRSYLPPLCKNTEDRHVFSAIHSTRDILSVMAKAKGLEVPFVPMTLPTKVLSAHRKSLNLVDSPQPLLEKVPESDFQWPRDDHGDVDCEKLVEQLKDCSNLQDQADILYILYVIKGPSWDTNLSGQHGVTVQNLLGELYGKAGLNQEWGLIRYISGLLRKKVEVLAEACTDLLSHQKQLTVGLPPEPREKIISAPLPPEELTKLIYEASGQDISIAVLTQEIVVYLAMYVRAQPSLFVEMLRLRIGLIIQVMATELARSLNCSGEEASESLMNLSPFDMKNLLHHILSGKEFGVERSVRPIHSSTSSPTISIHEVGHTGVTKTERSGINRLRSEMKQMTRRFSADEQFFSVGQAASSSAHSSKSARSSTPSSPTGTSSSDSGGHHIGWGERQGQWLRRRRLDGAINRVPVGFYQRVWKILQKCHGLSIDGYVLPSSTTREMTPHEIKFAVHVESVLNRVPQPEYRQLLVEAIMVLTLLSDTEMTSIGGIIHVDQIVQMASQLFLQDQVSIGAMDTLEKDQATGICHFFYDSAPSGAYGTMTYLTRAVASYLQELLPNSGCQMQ
Sequence of UniProt Q9Y244 (Q9Y244 whole entry, looked up): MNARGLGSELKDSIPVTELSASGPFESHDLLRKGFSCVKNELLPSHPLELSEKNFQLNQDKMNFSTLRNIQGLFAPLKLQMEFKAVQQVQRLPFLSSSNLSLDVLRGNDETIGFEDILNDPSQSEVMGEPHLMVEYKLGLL
Sequence of UniProt Q01970 (Q01970 whole entry, looked up): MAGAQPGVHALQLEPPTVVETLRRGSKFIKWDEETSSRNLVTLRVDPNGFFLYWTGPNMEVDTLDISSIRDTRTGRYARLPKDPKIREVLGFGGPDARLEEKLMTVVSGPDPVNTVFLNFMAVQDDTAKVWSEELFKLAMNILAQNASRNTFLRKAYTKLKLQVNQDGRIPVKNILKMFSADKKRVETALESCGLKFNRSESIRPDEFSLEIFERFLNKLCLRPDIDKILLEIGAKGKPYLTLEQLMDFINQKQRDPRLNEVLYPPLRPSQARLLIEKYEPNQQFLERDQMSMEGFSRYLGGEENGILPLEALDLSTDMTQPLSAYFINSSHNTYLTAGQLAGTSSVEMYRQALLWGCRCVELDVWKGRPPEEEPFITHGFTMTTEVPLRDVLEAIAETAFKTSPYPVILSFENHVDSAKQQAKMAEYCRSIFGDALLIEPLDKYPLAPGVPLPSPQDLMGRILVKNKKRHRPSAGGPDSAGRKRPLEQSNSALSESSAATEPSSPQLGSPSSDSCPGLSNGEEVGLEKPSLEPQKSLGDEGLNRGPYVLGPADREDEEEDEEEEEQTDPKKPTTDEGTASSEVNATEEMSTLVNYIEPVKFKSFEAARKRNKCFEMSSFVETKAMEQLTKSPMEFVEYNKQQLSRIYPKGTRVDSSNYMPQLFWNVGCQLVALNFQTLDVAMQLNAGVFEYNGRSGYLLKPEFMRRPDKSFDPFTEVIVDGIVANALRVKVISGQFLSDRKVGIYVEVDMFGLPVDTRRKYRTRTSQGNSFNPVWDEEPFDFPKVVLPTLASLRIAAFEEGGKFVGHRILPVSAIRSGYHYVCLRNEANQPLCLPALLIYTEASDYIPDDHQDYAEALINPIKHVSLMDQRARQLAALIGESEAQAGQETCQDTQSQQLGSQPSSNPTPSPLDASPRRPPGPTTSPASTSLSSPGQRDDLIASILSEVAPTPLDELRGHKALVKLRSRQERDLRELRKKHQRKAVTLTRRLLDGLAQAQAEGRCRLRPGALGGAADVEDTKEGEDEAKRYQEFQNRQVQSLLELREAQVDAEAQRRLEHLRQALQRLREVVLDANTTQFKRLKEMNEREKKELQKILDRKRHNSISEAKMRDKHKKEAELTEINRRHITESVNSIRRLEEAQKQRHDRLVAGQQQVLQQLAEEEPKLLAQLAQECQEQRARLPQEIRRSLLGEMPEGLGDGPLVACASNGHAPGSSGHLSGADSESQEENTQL
Sequence of UniProt Q969N2 (Q969N2 whole entry, looked up): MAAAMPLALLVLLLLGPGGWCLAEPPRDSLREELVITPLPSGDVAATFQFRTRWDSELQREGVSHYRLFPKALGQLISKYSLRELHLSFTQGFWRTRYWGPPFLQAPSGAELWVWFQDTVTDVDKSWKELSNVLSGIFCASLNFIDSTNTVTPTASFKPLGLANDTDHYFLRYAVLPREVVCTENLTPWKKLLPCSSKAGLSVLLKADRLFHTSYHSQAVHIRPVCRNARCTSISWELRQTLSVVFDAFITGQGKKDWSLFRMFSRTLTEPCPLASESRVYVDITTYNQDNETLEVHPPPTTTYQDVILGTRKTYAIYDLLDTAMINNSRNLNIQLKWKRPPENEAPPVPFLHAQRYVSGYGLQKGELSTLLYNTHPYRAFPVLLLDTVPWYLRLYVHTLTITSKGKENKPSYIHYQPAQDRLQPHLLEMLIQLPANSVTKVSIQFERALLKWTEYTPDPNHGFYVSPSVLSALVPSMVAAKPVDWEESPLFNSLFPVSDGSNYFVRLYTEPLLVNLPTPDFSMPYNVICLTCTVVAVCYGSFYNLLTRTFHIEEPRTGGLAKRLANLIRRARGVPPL

Row | Target | log2 fold change [1] | log2 fold change [2] | log2 fold change [3] | log2 fold change [4] | log2 fold change [5] | log2 fold change [6] | log2 fold change [7] | log2 fold change [8] | log2 fold change [9] | log2 fold change [10] | log2 fold change [11] | log2 fold change [12] | log2 fold change [13] | log2 fold change [14] | log2 fold change [15] | log2 fold change [16] | log2 fold change [17] | log2 fold change [18] | log2 fold change [19] | log2 fold change [20]
1 | PMM1 (UniProt Q92871) | -0.029 | -0.239 | -0.024 | -0.002 | -0.025 | 0.08 | 0.009 | 0.047 | -0.061 | -0.018 | 0.006 | 0.094 | -0.011 | -0.018 | -0.315 (active) | -0.007 | 0.095 | 0.028 | -0.017 | -0.023
2 | POLR3B (UniProt Q9NW08) | 0.029 | -0.44 | 0.134 | 0.07 | -0.069 | -0.028 | 0.075 | 0.035 | 0.105 | -0.058 | -0.056 | -0.129 | -0.074 | -0.045 | -0.004 | -0.03 | -0.032 | -0.047 | 0.039 | -0.028
3 | PLCG1 isoform 2 (UniProt P19174) | -0.031 | -0.25 | 0.05 | 0.014 | -0.097 | -0.187 | 0.085 | 0.09 | 0.083 | -0.412 (active) | -0.131 | -0.005 | -0.007 | 0.1 | -0.048 | -0.128 | 0.088 | 0.054 | 0.012 | -0.007
4 | PC (UniProt P11498) | -0.041 | -0.069 | 0.067 | 0.041 | -0.082 | -0.217 | 0.027 | 0.084 | -0.128 | 0.03 | -0.088 | -0.033 | -0.005 | 0.001 | -0.023 | -0.113 | 0.043 | 0.09 | -0.044 | -0.076
5 | PISD (UniProt Q9UG56) | -0.136 | -0.117 | -0.017 | -0.002 | -0.029 | -0.076 | -0.113 | 0.027 | -0.036 | -0.192 | -0.095 | 0.061 | 0 | 0.019 | 0.026 | -0.054 | 0.06 | 0.252 (active) | 0.063 | 0.028
6 | PELP1 (UniProt Q8IZL8) | 0.056 | 0.017 | -0.002 | -0.004 | -0.01 | 0.047 | -0.009 | 0.017 | 0.006 | 0.021 | -0.002 | -0.007 | -0.066 | -0.021 | -0.027 | -0.082 | -0.054 | -0.069 | -0.012 | 0.004
7 | PLCB3 (UniProt Q01970) | -0.05 | -0.037 | 0.044 | 0.009 | 0.026 | -0.08 | 0.02 | 0.058 | -0.009 | -0.246 (active) | -0.044 | -0.039 | -0.02 | -0.027 | 0.023 | -0.074 | -0.015 | -0.045 | 0.004 | -0.083
8 | PRKAB1 (UniProt Q9Y478) | -0.079 | -0.418 (active) | 0.045 | 0.055 | -0.05 | -0.018 | 0.022 | -0.002 | -0.026 | -0.155 | 0.077 | 0 | -0.041 | 0.087 | -0.117 | -0.037 | 0.011 | -0.02 | 0.028 | -0.021
9 | PECAM1 (UniProt P16284) | 0.116 | 0.061 | -0.019 | -0.027 | 0.022 | -0.106 | 0.027 | 0.014 | -0.067 | 0.168 | 0.062 | 0.062 | 0.005 | 0.096 | -0.076 | 0 | 0 | 0.003 | -0.092 | -0.007
10 | PCTP (UniProt Q9UKL6) | -0.017 | -0.012 | -0.067 | 0.039 | -0.058 | -0.055 | -0.005 | 0.025 | -0.011 | -0.279 (active) | 0.083 | -0.016 | 0.014 | -0.002 | 0 | -0.037 | -0.056 | 0.039 | -0.032 | 0.094
11 | PBK (UniProt Q96KB5) | -0.18 | -0.601 (active) | 0.121 | -0.005 | -0.086 | -0.026 | 0.091 | 0.092 | 0.053 | -0.187 | 0.01 | -0.205 | -0.02 | 0.089 | 0.093 | -0.15 | 0.187 | 0.005 | 0.198 | -0.111
12 | POMP (UniProt Q9Y244) | 0.097 | -0.049 | 0.008 | 0.581 (active) | -0.005 | 0.021 | -0.018 | -0.059 | -0.02 | -0.004 | 0.075 | 0.035 | 0.046 | -0.067 | -0.035 | -0.014 | -0.013 | -0.114 | -0.071 | 0.136
13 | PTPMT1 (UniProt Q8WUK0) | -0.298 | -0.127 | 0.002 | 0.088 | 0.044 | -0.051 | 0.012 | -0.012 | -0.006 | -1.21 (active) | -0.037 | -0.059 | -0.008 | -0.063 | 0.027 | -0.07 | -0.118 | -0.019 | 0.044 | 0.045
14 | POGLUT1 (UniProt Q8NBL1) | 0.007 | -0.054 | 0.013 | 0.012 | -0.051 | 0.089 | -0.083 | -0.019 | 0.039 | 0.26 (active) | -0.124 | 0 | 0.06 | 0.009 | -0.004 | 0.039 | 0.069 | -0.063 | 0.015 | 0.042
15 | PHKA2 (UniProt P46019) | -0.049 | -0.094 | -0.174 | 0.071 | -0.047 | -0.029 | 0.01 | 0.026 | -0.002 | -0.35 (active) | 0.032 | -0.085 | -0.088 | -0.021 | 0.135 | 0.012 | -0.063 | -0.009 | -0.022 | -0.03
16 | PIGT (UniProt Q969N2) | 0.02 | -0.118 | 0.035 | -0.011 | 0.019 | -0.046 | 0.013 | 0.014 | 0.015 | 0.081 | -0.024 | -0.023 | -0.021 | -0.052 | 0.029 | 0.012 | -0.002 | 0.013 | 0.048 | -0.015
